Pf Dd2 inh – qHTS Primary assay for Inhibitors of Plasmodium falciparum Dd2 growth in vitro; hit rate 4.3% among 120,000; P. falciparum Dd2 growth, SYBR Green, 72 h; Potency, µM (titrated, usually from 28.9 µM), actives largely listed as inhibitors; active means well fitted inhibition curve with a large enough effect; further: nearly all actives have a fitted effect of over 65% in size
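Readout: SYBR Green fluorescence, 485 nm excitation, 535 nm emission, after ~16 h lysis at 37C. Before that, Dd2-infected red cells (2.5% hematocrit) grew 72 h with compound, 29 uM top final concentration.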
A number is an active result; n = inactive; ! = not active in a repeat; [ ] = dose if it differs, or a comment. Many of the other results were omitted from the sample, so hits are more common in it than they were.

SMILES	Pf Dd2 inh
COc1ccc(CN2CCC3(CC2)C(=O)NCN3Cc2ccc(Cl)cc2)cc1	3.16µM
Cc1ccc(CN2CCC(CNC(=O)Nc3ccc(C)c(C)c3)C2)cc1 (stereo not drawn)	n
COc1ccc(F)cc1S(=O)(=O)N1CCC(CC(=O)NCc2ccccc2)C1 (stereo not drawn)	n
O=C(CCC1CCN(C(=O)c2ccccc2)CC1)Nc1cccnc1	n
C=CCOc1ccc(-c2nnc(CCC(=O)NCCOc3ccccc3)c(=O)[nH]2)cc1	n
CCc1noc(-c2ccn3c(CNC(=O)CCC4CCCC4)nnc3c2)n1	n
CCc1ccc(NC(=O)c2cc3n(n2)CC(c2ccc(Cl)cc2)OC3)cc1 (stereo not drawn)	n
COc1ccc(CNC(=O)c2cc(Nc3ccc(OC)cc3OC)nc3ccccc23)cc1	n
CC(=O)N1CCCn2nc(C)c(-c3ccccc3OCc3ccccc3)c21	n
CN(Cc1cccnc1)Cc1nc(CC(N)=O)nn1-c1ccc2c(c1)CCC2	n
CC(=O)N1CCC(N[C@H]2C[C@@H](Cc3cc(CCO)on3)C2(C)C)CC1	n
CNC(=O)N1C[C@@H](CN(C)C)[C@H](NC(=O)c2ccccc2OC(F)(F)F)C1	n
Cc1c(-c2ccc(Cl)cc2)c(=O)oc2c(CN3CCOCC3)c(O)ccc12	5.6µM
CCOCc1nc(C2CCCN(C(=O)CCc3ccccc3)C2)no1 (stereo not drawn)	n
NC(=O)c1cc[nH]c1C1CCCN(C(=O)NC2CCCCC2)C1 (stereo not drawn)	n
O=C(Nc1ccc2[nH]ccc2c1)C1=NO[C@@H]2CN(c3ccccc3)C[C@H]12	n
CCn1cc(S(=O)(=O)N(C)C2CCc3nn(C)c(=O)n3CC2)cn1 (stereo not drawn)	n
CN(C)c1ccc(C(CNC(=O)c2ccc(C(C)(C)C)cc2)N2CCCC2)cc1 (stereo not drawn)	6.31µM
CN(C)S(=O)(=O)N1CC[C@@H]2C(=O)NCCCCCCN(Cc3ccncc3)[C@@H]2C1	n
COc1ccc(CN2CC[C@H](CNC(=O)C3CC3)[C@H](N(C)C)C2)c(OC)c1	n
COc1ccc(C(=O)N2CCC3(C2)C(=O)N(CCc2ccccc2)c2ccccc23)cc1 (stereo not drawn)	8.9µM!
CC(C)C[C@@H]1N[C@H](C(=O)N2CCCC2)Cc2c[nH]c3cccc1c23	n
Cc1noc2c(Nc3ccc(C(N)=O)cc3)cc(-c3cccnc3)nc12	n
COc1ccc(CCC(=O)N2CCC3(CC2)CC(Cc2nc(-c4cnccn4)no2)CCO3)cc1 (stereo not drawn)	n
CCN1C(=O)C2(CCN(C(=O)c3c(C)noc3C)CC2)c2ccccc21	3.5µM
SMILES	Pf Dd2 inh
O=C(NCc1ccccc1)[C@@H]1Cc2nc[nH]c2CN1Cc1ccc(Cl)cc1	n
Cc1ccc(CNC(=O)CN2C(=O)NC3(CCCCC3)C2=O)cc1	n
CC(C)(C)c1ccc(C(=O)Nc2c(C(=O)c3ccc(F)cc3)oc3ccccc23)cc1	8.91µM
Cc1ccc(C(=O)N2CCC(Oc3ccccc3-c3nc(-c4ccncc4)no3)C2)cn1 (stereo not drawn)	n
O=C(Nc1ccc2c(c1)CN(Cc1ccc3c(c1)OCO3)C(=O)CO2)c1ccc(F)cc1	n
COc1ccc(NC(=O)c2c(NC(=O)c3ccc(Br)cc3)sc3c2CCCC3)cc1	n
COc1ccc(-c2[nH]ncc2C(=O)NCc2cccc(OC)c2)cc1	n
O=C(CN1C(=O)NC2(CCCCC2)C1=O)Nc1ccccc1F	n
CC(=O)Nc1ccc(CN2C3CCC2CN(C(C)C)C3)cc1	n
Cc1ccc(CCC(=O)N2CC[C@@](O)(C3CCOCC3)[C@H](C)C2)cc1	n
CCc1ccc(C2c3c(-c4ccccc4)n[nH]c3C(=O)N2c2ccc(C(=O)O)cc2)cc1 (stereo not drawn)	n
O=C(c1ccc2c(c1)N(Cc1ccccc1F)C(=O)c1ccccc1S2(=O)=O)N1CCCCC1	n
Cc1ccc(OCc2nc(C3CCCCN3C(=O)c3ccn[nH]3)no2)cc1 (stereo not drawn)	n
COC[C@@H]1[C@H](C(=O)N2CCc3ccccc32)CCC(=O)N1C	n
O=C(NCc1csc(-c2ncccn2)n1)C1COc2ccccc2C1 (stereo not drawn)	n
O=C(Nc1ccccc1)O[C@@H]1CO[C@H]2[C@@H]1OC[C@@H]2n1nnnc1SCc1ccco1	n
O=C(C1CC1)N(C1CCOCC1)C1CCN(S(=O)(=O)c2ccc(F)c(Cl)c2)CC1	10µM
Cc1ccc(-c2nc(CNC(=O)[C@@H]3CCC[C@H](N)C3)[nH]c2-c2ccccn2)cc1	10µM
Cc1cnn(CCC(=O)N2CCCCCCNC(=O)CC2)c1	n
O=C(NCc1ccc(Cl)nc1)c1ccc2ccnn2c1	n
CC(=O)N1CCN(C(=O)N2CC3CC(C2)[C@H]2CCCC(=O)N2C3)CC1 (stereo partly drawn)	n
CC(=O)Nc1ccc(NC(=O)C2CCN(c3cnccn3)CC2)cc1	n
COc1ccc(N2C(=O)CSC23C(=O)N(CC(N)=O)c2ccccc23)cc1 (stereo not drawn)	n
O=C(c1ccc2cc[nH]c2c1)N1CCC(N2C(=O)C3(CCCCC3)C2c2ccncc2)CC1 (stereo not drawn)	7.08µM

Source: PubChem BioAssay
